Measurements reported in PubChem BioAssay (NCATS).
“And” between values parts separate entries of the source, which are not always exact repeats. Identical values can stand only once. Inconclusive results are not listed. Entries that show only a call come without a potency. The source made the active and inactive calls. Unless noted, calls follow the shape of the dose curve; as a rule, active = well fitted curve in the direction sought with a large enough effect; inconclusive = small, poorly fitted or top-dose-only effect, or another doubt; inactive = no such curve, though single readings can be large; an effect the other way counts as inactive or inconclusive.

Assays:
[1] = target: Cytochrome P450 3A4 (Homo sapiens) (UniProt P08684); experiment: qHTS Assay for Inhibitors and Substrates of Cytochrome P450 3A4 (AID 884); conditions: recombinant CYP3A4, Luciferin-PPXE luminescence; series mostly up to 57.1 µM; also: nearly all actives have a fitted effect of over 50% in size; also: potency is read from the fitted curve at half-maximal effect
Sequence of Cytochrome P450 3A4 (Homo sapiens) (P08684 whole entry, looked up): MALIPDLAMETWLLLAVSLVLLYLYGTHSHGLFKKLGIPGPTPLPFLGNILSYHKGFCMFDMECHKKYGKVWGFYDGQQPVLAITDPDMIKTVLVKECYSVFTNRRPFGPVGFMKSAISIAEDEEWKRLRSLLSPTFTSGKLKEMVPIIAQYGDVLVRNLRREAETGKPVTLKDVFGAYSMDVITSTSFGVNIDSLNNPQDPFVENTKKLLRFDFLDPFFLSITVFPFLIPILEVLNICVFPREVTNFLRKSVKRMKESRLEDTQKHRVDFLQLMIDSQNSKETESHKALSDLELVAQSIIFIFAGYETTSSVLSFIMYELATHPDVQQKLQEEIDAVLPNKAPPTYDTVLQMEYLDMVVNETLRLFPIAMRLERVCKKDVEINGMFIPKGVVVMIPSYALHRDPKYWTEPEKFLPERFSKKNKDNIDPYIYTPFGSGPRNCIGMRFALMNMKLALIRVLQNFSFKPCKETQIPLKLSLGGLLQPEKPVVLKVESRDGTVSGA
Outline: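 Luminescent readout of luciferin produced by CYP3A4 (20 nM) dealkylation of Luciferin-PPXE, 25 uM (its KM). NADPH-driven reaction ran 60 min at RT after 10 min compound preincubation; data scaled to 57 uM ketoconazole as 100% inhibition.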

[2] = qHTS Assay for Lipid Storage Modulators (AID 1519; calls by dose curve); conditions: Drosophila S3 cells, BODIPY lipid droplet/cell ratio, laser cytometry, cells loaded with oleic acid; for activity change, negative = inhibition: at 57.5 µM (top of the series)
Outline: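 Cells seeded at 5,000 per well were treated with compounds over a concentration series and loaded with oleic acid (400 uM, as added). Lipid droplet fluorescence (488 nm excitation, 500-530 nm channel) was read by laser-scanning cytometry and normalized to 20 uM Triacsin C.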

[3] = target: Ubiquitin carboxyl-terminal hydrolase 1 (Homo sapiens) (UniProt O94782); experiment: Inhibitors of USP1/UAF1: Pilot qHTS (AID 504865); conditions: purified USP1/UAF1, Ub-rhodamine cleavage fluorescence; series mostly up to 114 µM;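 also: rhodamine fluorescence freed from ubiquitin-rhodamine substrate followed over time; top concentration of the series differs between compounds; nearly all actives have a fitted effect of over 35% in size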
Sequence of Ubiquitin carboxyl-terminal hydrolase 1 (Homo sapiens) (O94782 whole entry, looked up): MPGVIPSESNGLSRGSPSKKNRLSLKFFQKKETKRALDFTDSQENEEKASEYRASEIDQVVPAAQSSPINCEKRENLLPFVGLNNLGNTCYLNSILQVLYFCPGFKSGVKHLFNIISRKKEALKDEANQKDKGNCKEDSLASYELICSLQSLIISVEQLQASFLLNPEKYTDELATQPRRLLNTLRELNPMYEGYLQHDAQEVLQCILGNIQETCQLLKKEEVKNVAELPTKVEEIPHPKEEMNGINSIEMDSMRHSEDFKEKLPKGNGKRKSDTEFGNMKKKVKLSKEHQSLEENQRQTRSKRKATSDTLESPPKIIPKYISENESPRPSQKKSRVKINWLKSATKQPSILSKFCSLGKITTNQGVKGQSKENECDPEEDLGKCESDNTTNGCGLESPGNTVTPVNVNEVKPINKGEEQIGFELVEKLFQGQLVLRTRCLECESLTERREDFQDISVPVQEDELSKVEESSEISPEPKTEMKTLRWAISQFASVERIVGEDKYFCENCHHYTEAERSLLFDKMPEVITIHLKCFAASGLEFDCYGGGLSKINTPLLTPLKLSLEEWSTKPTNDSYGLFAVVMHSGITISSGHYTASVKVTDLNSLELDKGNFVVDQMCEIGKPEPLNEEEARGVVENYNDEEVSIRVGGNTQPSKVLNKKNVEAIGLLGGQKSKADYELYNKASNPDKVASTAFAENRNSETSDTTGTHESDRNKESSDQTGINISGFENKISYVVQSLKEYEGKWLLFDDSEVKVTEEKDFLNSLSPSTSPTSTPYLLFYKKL
Outline: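 In 50mM HEPES pH 7.8 containing 0.5mM EDTA, 1mM TCEP, 0.1 mg/ml BSA and 0.01% Tween-20, 1nM USP1/UAF1 is exposed to compound for 15 min, then Ub-Rho (150nM final) is added and fluorescence is read over time.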

[4] = target: DNA dC->dU-editing enzyme APOBEC-3G (Homo sapiens) (UniProt Q9HC16); experiment: qHTS for inhibitors of Vif-A3G interactions: Validation (AID 588379); conditions: Vif-A3G protein interaction assay; series mostly up to 46.1 µM
Sequence of DNA dC->dU-editing enzyme APOBEC-3G (Homo sapiens) (Q9HC16 whole entry, looked up): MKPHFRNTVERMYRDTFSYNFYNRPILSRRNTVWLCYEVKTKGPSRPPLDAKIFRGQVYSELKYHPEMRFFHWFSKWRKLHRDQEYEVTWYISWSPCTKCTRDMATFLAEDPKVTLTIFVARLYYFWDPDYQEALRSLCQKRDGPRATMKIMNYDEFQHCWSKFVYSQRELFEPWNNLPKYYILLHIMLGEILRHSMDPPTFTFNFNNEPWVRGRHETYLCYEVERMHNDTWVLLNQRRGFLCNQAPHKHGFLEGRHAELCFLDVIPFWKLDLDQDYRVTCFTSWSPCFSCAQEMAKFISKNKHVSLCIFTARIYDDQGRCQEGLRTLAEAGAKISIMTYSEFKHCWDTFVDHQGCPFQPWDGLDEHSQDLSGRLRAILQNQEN
Outline: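 Yellow fluorescence (Ex 488, Em 500-530) of Vif-coexpressing HeLa A3G-eYFP cells, scanned by Acumen cytometer, reports blocked A3G degradation. Cells plated at 700/well overnight at 37 deg C before compound addition, then a further overnight compound incubation at 37 deg C.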

[5] = target: Cytochrome P450 3A4 (Homo sapiens) (UniProt P08684); experiment: qHTS Assay for Activators of Cytochrome P450 3A4 (AID 885); conditions: recombinant CYP3A4, Luciferin-PPXE luminescence, 60 min; series mostly up to 57.1 µM; also: nearly all actives have a fitted effect of over 65% in size; also: potency is read from the fitted curve at half-maximal effect
Outline: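 Human CYP3A4 dealkylates Luciferin-PPXE to luciferin, which luciferase detection converts to light. Substrate was at its KM (25uM), buffer 200mM KPO4, reaction 60 min at RT.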

[6] = Confirmation and Secondary Assay for Modulators of Hemoglobin Beta Chain Splicing at IVS2 654 locus (AID 910); conditions: HeLa EGFP-654 splicing reporter, GFP fluorescence, 48 h; series mostly up to 46.1 µM;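 also: HeLa cells stably carrying EGFP split by mutant beta-globin IVS2-654 intron; per-well total GFP intensity by laser scanning cytometry after 2-day treatment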
Outline: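 Readout: per-well total peak green fluorescence (488 nm ex, 500–520 nm em) from objects 5–250 µm, reflecting correct splicing of an EGFP-654 reporter. Compounds were applied for 2 days at 37 °C to overnight-plated HeLa EGFP-654 cells; controls were DMSO and 500 nM IVS2-654 PNA.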

[7] = Confirmation and Secondary Assay for Modulators of Hemoglobin Beta Chain Splicing at IVS2 705 locus (AID 930); conditions: HeLa EGFP-705 splicing reporter, GFP fluorescence, 48 h; series mostly up to 46.1 µM;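 also: HeLa cells stably expressing the EGFP-705 splicing reporter; GFP fluorescence per well restored by corrected splicing of the IVS2-705 intron in EGFP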
Outline: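 Per-well GFP, captured at 1 x 8 µm resolution with 488 nm excitation, served as the read-out for HeLa EGFP-705 cells incubated 2 days with test compound versus DMSO.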

[8] = target: Luciferin 4-monooxygenase (Photinus pyralis) (UniProt P08659); experiment: Biochemical firefly luciferase enzyme assay for NPC (AID 624030);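 also: purified P. pyralis luciferase at 10 nM with luciferin and ATP substrate; nearly all actives have a fitted effect of over 70% in size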; conditions: purified P. pyralis luciferase, luminescence, 5 min; series mostly up to 24.9 µM
Sequence of Luciferin 4-monooxygenase (Photinus pyralis) (P08659 whole entry, looked up): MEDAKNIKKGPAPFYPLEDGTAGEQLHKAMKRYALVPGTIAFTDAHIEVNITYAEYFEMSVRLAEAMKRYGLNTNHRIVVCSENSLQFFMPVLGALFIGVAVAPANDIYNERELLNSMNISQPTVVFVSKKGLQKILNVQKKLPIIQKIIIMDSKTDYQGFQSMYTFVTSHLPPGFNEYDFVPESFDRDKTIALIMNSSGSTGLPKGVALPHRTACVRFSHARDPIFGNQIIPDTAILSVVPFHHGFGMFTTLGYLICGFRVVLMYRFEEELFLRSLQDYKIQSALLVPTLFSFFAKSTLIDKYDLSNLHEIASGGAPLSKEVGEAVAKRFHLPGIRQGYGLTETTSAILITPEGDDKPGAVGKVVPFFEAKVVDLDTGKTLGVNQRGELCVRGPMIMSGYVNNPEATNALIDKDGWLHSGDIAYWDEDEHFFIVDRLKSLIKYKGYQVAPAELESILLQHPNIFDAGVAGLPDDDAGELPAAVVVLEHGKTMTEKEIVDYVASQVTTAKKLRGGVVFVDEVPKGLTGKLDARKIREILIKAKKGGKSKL
Outline: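 Direct inhibition of firefly luciferase enzyme (10 nM final, 50 mM Tris Acetate) assessed by luminescence within 5 minutes. Percent activity scaled between DMSO and PTC124 positive control, with concentration-effect curves classified by fit quality and response.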

[9] = measured here: cell count channel max response
[10] = measured here: lipid channel max response

SMILES | Potency [1] | activity change, negative = inhibition [2] | max response [2, 9] | max response [2, 10] | Potency [3] | outcome [4] | Potency [5] | Potency [6] | Potency [7] | Potency [8]
O=c1[nH]c(=O)n([C@@H]2O[C@H](CO)[C@@H](O)[C@H]2O)cc1F | inactive | -3.28% (inactive) | 0.66% | -5.85% | inactive | inactive |  |  |  | 
COc1cc(OC)c2c(=O)c(O)c(-c3ccc(OC)c(OC)c3)oc2c1 | 2.51 µM (active) | 4.09% (inactive) | 5.03% | 9.16% | inactive |  | inactive | inactive | inactive | 
NCC1O[C@@H](O[C@@H]2C(O)[C@H](O[C@H]3OC(CO)C(O)C(N)C3O)[C@@H](N)C[C@H]2N)C(N)C(O)C1O (stereo partly specified) | inactive | 5.31% (inactive) | 20.8% | 32.5% | inactive |  |  | inactive | inactive | inactive
COc1ccc2c(c1)OCC(Cc1ccc(OC)c(OC)c1)C2O (stereo unspecified) | 7.94 µM (active) and 12.6 µM (active) | 6.38% (inactive) | 8.42% | 15.9% | inactive |  | inactive | inactive | inactive | 
CC1(C)C(=O)CC[C@@]2(C)C1CC(O)[C@@]1(C)C3=CC(=O)OC(c4ccoc4)[C@]3(C)CCC21 (stereo partly specified) | 15.8 µM (active) | 11% (inactive) | 13.9% | 28.4% | inactive |  | inactive | inactive | inactive | 
Cc1cc(O)cc(O)c1C(=O)O | 25.1 µM (active) | 4.63% (inactive) | 10.6% | 18.2% | inactive |  | inactive | inactive | inactive | 
O=C(O)CCCCC1SCC2NC(=O)NC21 (stereo unspecified) | inactive | 0.834% (inactive) | 11.8% | 16% | inactive |  |  | inactive | inactive | inactive
COc1ccc2c(c1)OCC(Cc1ccc(OC)c(O)c1)C2=O (stereo unspecified) | 25.1 µM (active) | 6.62% (inactive) | 3.51% | 13% | inactive |  | inactive | inactive | inactive | 
COc1cc(OC)c2c(=O)c(OC)c(-c3ccc(OC)c(OC)c3)oc2c1 | 1.26 µM (active) | 1.54% (inactive) | 14.1% | 15.7% | inactive |  | inactive | inactive | inactive | 
CC(=O)OC1CC(OC(C)=O)[C@]2(C)C(CC(=O)[C@]3(C)C2CC[C@@]2(C)C(c4ccoc4)OC(=O)C4O[C@@]423)C1(C)C (stereo partly specified) | 20 µM (active) | 4.36% (inactive) | 11.4% | 20.9% | inactive |  | inactive | inactive | inactive | 
Nc1ccn([C@H]2C[C@H](O)[C@@H](CO)O2)c(=O)n1 | inactive | 0.617% (inactive) | 3.42% | 2.44% | inactive | inactive |  |  |  | 
CCN(CC)Cc1ccc(Nc2ccnc3cc(Cl)ccc23)cc1O | inactive | -0.352% (inactive) | 18.7% | 21.7% | inactive |  | 7.94 µM (active) | inactive | inactive | 
O=c1c(-c2ccc(O[C@@H]3O[C@H](CO)[C@@H](O)[C@H](O)[C@H]3O)cc2)coc2cc(O)cc(O)c12 | inactive | 7.95% (inactive) | -1.95% | 5.64% | inactive | inactive |  |  |  | 
O=c1cc(-c2ccccc2)oc2cccc(O)c12 |  | 19.1% (inactive) | 2.34% | 21.9% | inactive | inactive | inactive | inactive | inactive | 
C/C=C(/C)C(=O)OC1Cc2c(ccc3ccc(=O)oc23)OC1(C)C (stereo unspecified) | inactive | 2.21% (inactive) | 9.88% | 14.5% | inactive |  | 15.8 µM (active) | inactive | inactive | 
CC(=O)OC1C[C@@]2(C)C(c3ccoc3)OC(=O)C3O[C@@]32[C@]2(C)C(OC(C)=O)CC3C(C)(C)C(OC(C)=O)CC(OC(C)=O)[C@@]3(C)C12 (stereo partly specified) | 5.01 µM (active) | -11.3% (inactive) | -1.68% | -11% | inactive |  | inactive | inactive | inactive | 
COc1ccc(-c2c(O)c3c(OC)c4c(cc3oc2=O)OC(C)(C)C=C4)cc1 | 6.31 µM (active) | -13.4% (inactive) | -5.03% | -5.79% | inactive |  | inactive | inactive | inactive | 
COC(=O)CC1C(C)(C)C(=O)C2CC3=C4CC(=O)OC(c5ccoc5)[C@]4(C)CCC3[C@@]1(C)C2=O (stereo partly specified) | 1.58 µM (active) | 1.08% (inactive) | 14.1% | 18% | inactive |  | inactive | inactive | inactive | 
CC(=O)OCC1OC(n2cnc3c(Cl)nc(Cl)nc32)C(OC(C)=O)C1OC(C)=O (stereo unspecified) | inactive | -4.18% (inactive) | 15.8% | 12.7% | inactive |  |  | inactive | inactive | 
CON | inactive | 4.31% (inactive) | 12.5% | 21.6% | inactive |  |  | inactive | inactive | 
CC(=O)OCC(=O)[C@@]1(O)CCC2C3CCC4=CC(=O)CC[C@]4(C)C3C(O)C[C@]21C (stereo partly specified) | inactive | 7.11% (inactive) | 10.3% | 18.3% | inactive |  |  | inactive | inactive | 
CC(=O)OC1CC[C@@]2(C)C3=CC(=O)[C@]4(C)C(CC5OC6(OCC(C)CC6Br)C(C)C54)C3CC[C@H]2C1 (stereo partly specified) | inactive | -8.55% (inactive) | -17.7% | -20.5% | inactive |  |  | inactive | inactive | 
